The panel holds about 83,000 compounds, 20% with a hit somewhere; the sample as a whole holds those more often.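 A percent growth of 40 corresponds to 60% growth inhibition; 0 means no net growth; -100 means all cells died. Active threshold: below 10.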 Unmarked numbers belong to inactive results. The source made the active and inactive calls.
system: SK-MEL-28 melanoma; test: NCI-60 one-dose screen, 48 h (100 = growth as untreated, 0 = no growth, -100 = all killed); conditions: 10 µM unless noted
Protocol: Growth inhibition of the SK-MEL-28 human tumor cell line is measured as a screen for anti-cancer activity. Cells are grown in 96 well plates and exposed to the test compound for 48 hours. Compounds are tested at a single concentration, which is 10^-5 M for most compounds. The reported endpoint is percent growth (GI% or GIPRCNT), where numbers from 0 - 100% represent growth inhibition, and numbers from -100% - 0 represent cell death. For example, a value of 40 represents 60% growth inhibition. A value of 0 means no net growth occurred over the course of the experiment. A value of -40 indicates 40% of cells at the beginning of the experiment died by the end of the experiment. A value of -100 means all cells are dead at the end of the experiment.
NCI-60 Human Tumor Cell Lines Screen was performed using the standard one-dose NCI protocol, which is described in more detail at https://dtp.cancer.gov/discovery_development/nci-60/default.htm.
Compounds with GIPRCNT values below 10 were considered active. Activity score was based on GIPRCNT using the following formula: […]
Score is 0 for GIPRCNT values of 100 or above, 50 for GIPRCNT values of 0, and 100 for GIPRCNT values of -100.

Row | SMILES | growth
1 | C=C1C(=O)O[C@H]2[C@H]1CC/C(COC(=O)NCc1[nH]nc3ccccc13)=C\CC[C@@]1(C)O[C@@H]21 | 30.3%
2 | O=C1C=CN2C(=O)CC=CC2[C@@H]1O (stereo not given in full) | 110%
3 | CC(C)C/C=C/C=C/C(=O)N[C@@H](CC(N)=O)C(=O)N[C@@H]1C(=O)N[C@H](c2ccc(O)cc2)C(=O)N[C@H](CCCN)C(=O)N[C@H]([C@@H](C)O)C(=O)N[C@H](c2ccc(O)cc2)C(=O)N[C@H](c2ccc(O)cc2)C(=O)N[C@H]([C@H](C)O)C(=O)N[C@H](Cc2ccccc2)C(=O)N[C@H](CCCN)C(=O)N[C@H](c2ccc(O[C@H]3O[C@@H](CO)[C@@H](O)[C@@H](O)[C@H]3O[C@@H]3O[C@H](CO)[C@H](O)[C@H](O)[C@@H]3O)cc2)C(=O)N[C@H]([C@H](C)O)C(=O)N[C@H](c2ccc(O)cc2)C(=O)NCC(=O)N[C@H](CC(C)C)C(=O)N[C@H](C)C(=O)N[C@H](c2ccc(O)c(Cl)c2)C(=O)O[C@@H]1C(N)=O | 22.8%
4 | COc1cc(NC(=O)CSc2nc3ccc(Cl)cc3c(=O)n2-c2ccccc2)cc(OC)c1OC | 97.2%
5 | CCCCc1nc(Cl)c(C2CC(c3ccc(S(N)(=O)=O)cc3)=NN2c2ccc(C#N)cc2)[nH]1 (stereo not given) | 107%
6 | NNc1ccc(S(N)(=O)=O)cc1 | 108%
7 | C[C@H](NC(=O)c1snnc1C1CC1)c1c(F)cccc1Cl | 110%
8 | Cc1cc([N+](=O)[O-])c(C)cc1N | 103%
9 | COc1cc(OC)cc(-c2ccc(-c3ccc(C(=N)N)s3)s2)c1 | -85.3% (active)
10 | ClCCn1cnc2c(SCc3ccccc3Cl)ncnc21 | 47.3%
11 | CSC1=N/C(=C\c2cccc(OCc3ccc(Cl)cc3)c2)C(=O)N1 | 100%
12 | CC(=O)N1N=C(C2C(=O)N(C)C(=O)N(C)C2=O)CC1c1ccccc1C(=O)O (stereo not given) | 112%
13 | COc1ccc(/C=C/C(=O)CCC(=O)O)cc1OC | 112%
14 | CCOC(=O)N1C2CCC(C2)N1C(=O)OCC | 97.4%
15 | CCN(C(=O)CCl)C(C)(C)C(SSSC(c1ccc(Cl)cc1)C(C)(C)N(CC)C(=O)CCl)c1ccc(Cl)cc1 (stereo not given) | -24.6% (active)
16 | CCOC(=O)Nc1ccc2nc(Sc3ccc(Cl)cc3)sc2c1 | 38.1%
17 | COc1cc(C2CC(c3ccccc3)=NN2C=O)ccc1Oc1nc2c(c(=O)n(C)c(=O)n2C)n1C (stereo not given) | 95.1%
18 | C/C(=N\Nc1ccc([N+](=O)[O-])cn1)c1ccc(N)cc1 | 113%
19 | Clc1ccc(Cl)c(N=Cc2ccc3c(c2)OCO3)c1 | 116%
20 | COc1ccc2nc3ccccc3c(NCc3ccc(Cl)cc3)c2c1 | 7.07% (active)

Row | SMILES | growth
21 | O/N=C/c1ccncc1 | 115%
22 | C[N+](C)(C)CCCCCCCCCC[N+](C)(C)C | 104%
23 | CCN(CC)CCNC(=O)C(F)(F)C(F)(F)C(F)(F)F | 115%
24 | CCN1C(=O)N(CC)C2C1NN=c1s/c(=C\c3ccco3)c(=O)n12 (stereo not given) | 58.9%
25 | CCOC(=O)C1C(=O)C=C(c2ccccc2)CC1c1sc(N(C)Cc2ccccc2)nc1Cl (stereo not given) | 109%
26 | CCOC(=O)c1ccc(NC(=O)CSC(N)=O)cc1 | 128%
27 | CCOC(OCC)c1cnc2nc(NC(C)=O)[nH]c(=O)c2n1 | 105%
28 | Nc1ncnc2c1N=C(c1ccc3c(c1)OCO3)CC(c1ccc(Cl)cc1)N2 (stereo not given) | 88.5%
29 | COc1ccc2nc3cc(Cl)ccc3c(NC(=O)CSc3ccc(Cl)cc3)c2c1 | -96.8% (active)
30 | C#CCNc1nc(NCCNC(=O)CCl)nc(N(C)CCCCc2ccccc2)n1 | 104%
31 | NNC(=O)CSc1nc2scc(-c3ccccc3)c2c(=O)n1-c1ccccc1 | 111%
32 | O=C(Nc1ccccc1)c1cc2ccccc2s1 | 107%
33 | CCN(CC)c1ccc2c(cc1=O)[C@@H](NC(C)=O)CCc1cc(OC)c(OC)c(OC)c1-2 | 62.3%
34 | COc1cc(Cl)cc(-c2nn(C(=O)NCCN3CCOCC3)cc2-c2ccncc2)c1 | 61.4%
35 | CC(C)CCSc1nc(Nc2ccccc2)c(C#N)c(-c2ccc(F)cc2)n1 | 87.3%
36 | c1ccc(CCn2cccc2)nc1 | 118%
37 | COc1ccc(/C(C)=N/NC(=O)c2ccc(S(C)(=O)=O)cc2)cc1OC | 105%
38 | COc1ccc(Nc2nc(N)nc3c(=O)[nH]ccc23)cc1 | 124%
39 | C(=Nc1ccc(-c2ccc(N=Cc3ccccc3)cc2)cc1)c1ccccc1 | 99.9%
40 | COc1cccc(-c2nc3sccn3c2-c2ccnc(NCCN3CCCNS3(=O)=O)n2)c1 | 44.1%

Source: PubChem BioAssay (NCI)
